Rows were chosen to be rich in hits. Some 19% of all compounds tested hit in one or more screens of this group.
KB-V1 MDR tox: kills drug-selected multidrug resistant KB-V1 cells. KB-V1 MDR cells viability, CellTiter-Glo, 72 h. Potency, µM (titrated, usually from 46.1 µM), most hits filed as cytotoxic. 400,000 compounds, 3.4% hits. AID 1347076; note: nearly all actives have a fitted effect of over 60% in size
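Readout: CellTiter-Glo luminescence, 10 min after addition. Cells: KB-V1 MDR subline, 72 h at 37 degrees C with compound. Analysis: corrected, normalized data fitted to concentration-effect curves.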
DT40 TDP1 CPT: growth inhibition of DT40 Tdp1-/-;hTDP1 cells with camptothecin (screen for TDP1 inhibitors); chicken DT40 Tdp1-/-;hTDP1 cells + 20 nM CPT, ATP luminescence, 48 h; Potency, µM (highest dose often 46.2 µM), without a hit: at the top dose activity change, negative = growth inhibition, hits mostly inhibitors; 420,000 compounds, 12% hits; AID 686979; note: nearly all actives have a fitted effect of over 55% in size
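Chicken DT40 Tdp1-/- cells stably complemented with human TDP1 were seeded at 400 cells/well in medium containing 20 nM camptothecin, exposed to pin-transferred compounds, and grown at 37 °C for at least 48 hr. Viability was read as ATP luminescence.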
KB-3-1 tox: KB-3-1 parental cell cytotoxicity | KB-3-1 viability, CellTiter-Glo ATP luminescence, 72 h | Potency, µM (titrated, usually from 46.1 µM), most hits filed as cytotoxic | 400,000 compounds, 1.4% hits | AID 1347075; note: nearly all actives have a fitted effect of over 60% in size
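Parental KB-3-1 adenocarcinoma cells in phenol-red-free DMEM with 10% FBS were pin-treated with compounds at several concentrations, incubated 72 h at 37 °C, and viability read by CellTiter-Glo luminescence; concentration-effect curves were fitted after normalization.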
DT40 TDP1 no CPT: qHTS for Inhibitors of human tyrosyl-DNA phosphodiesterase 1 (TDP1): qHTS in cells in absence of CPT | 420,000 compounds, 15% hits | Potency, µM (top dose mostly 46.2 µM), inactives show at the highest dose activity change, negative = growth inhibition, actives largely listed as inhibitors | DT40 Tdp1-/- hTDP1 cells, no CPT, ATP luminescence, 48 h | AID 686978, 2013; note: nearly all actives have a fitted effect of over 55% in size
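Cells were dispensed at 400 per well, compounds added by pin tool, plates incubated ≥48 hr at 37 °C, then CellTiter-Glo added for 30 min at room temperature before luminescence reading. Line: DT40 Tdp1-/- complemented with hTDP1; camptothecin omitted.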
HT1080 IDH1KD tx: HT-1080 IDH1 knockdown cell toxicity (counter line). HT-1080 IDH1 knockdown viability, ATP luminescence, 48 h. Potency, µM (top dose mostly 46.1 µM), for inactives: at the top dose activity, negative = toxicity, hits mostly cytotoxic. 360,000 compounds, 2% hits. AID 686971;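 note: 0% = DMSO wells and -100% = cell-free medium wells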
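IDH1KD HT-1080 cells, 750/well, RPMI + 5% FBS; compound pinned after 2 h settling; 48 h, 37 °C; CellTiter-Glo luminescence; % activity normalised to DMSO and no-cell wells; curves fitted, classed by r2 and efficacy.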
HT1080-NT tox: kills 2HG-producing HT-1080-NT fibrosarcoma cells; HT-1080-NT fibrosarcoma viability, CellTiter-Glo ATP luminescence, 48 h; Potency, µM (doses to about 46.1 µM), inactives show at the top dose activity, negative = less viability, usual class: cytotoxic; 360,000 compounds, 1.6% hits; AID 686970;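 note: NT is the 2HG producing partner of a matched IDH1 knockdown line; 0% = DMSO-treated cells and -100% = media-only wells without cells; nearly all actives have a fitted effect of over 55% in size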
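HT-1080-NT fibrosarcoma cells (2HG-overproducing), 750 cells/well in RPMI with 5% FBS, dosed after 2 h and incubated 48 h at 37C. CellTiter-Glo luminescence normalized to DMSO and no-cell wells; concentration-response curves fitted and classed.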
An asterisk follows results filed as active; [ ] = another dose, or the depositor's remark. Calls come from the whole dose curve; as a rule, active = well fitted curve in the direction sought with a large enough effect; inconclusive = small, poorly fitted or top-dose-only effect, or another doubt; inactive = no such curve, though single readings can be large; an effect the other way counts as inactive or inconclusive. Unless noted, % is set by controls: 0 for no effect and ±100 for the full control effect; potency is the fitted concentration of half-maximal effect.

For CCOc1ccccc1NC(=O)C1CCCN(C(=O)NCc2ccccc2)C1 (configuration not stated) the results were KB-V1 MDR tox 8.2µM*, DT40 TDP1 CPT -18%, KB-3-1 tox inactive, DT40 TDP1 no CPT 0%, HT1080 IDH1KD tx 5% and HT1080-NT tox 1%.
`Cc1ccc(Cn2c(-c3ccccc3)nc3ccccc32)cc1` gave KB-V1 MDR tox inactive, DT40 TDP1 CPT inconclusive, KB-3-1 tox inactive and DT40 TDP1 no CPT inconclusive.
Screening Cc1cc(C)nc(N/N=C/c2ccccc2Cl)n1 returned KB-V1 MDR tox inactive, DT40 TDP1 CPT -26%, KB-3-1 tox inactive, DT40 TDP1 no CPT -25%, HT1080 IDH1KD tx 12% and HT1080-NT tox 4%.
`CCOC(=O)C1CCCN(C(=O)Cn2ncc3c4ccccc4n(Cc4ccccc4)c3c2=O)C1` (configuration not stated) gave KB-V1 MDR tox inactive, DT40 TDP1 CPT inconclusive, KB-3-1 tox inactive and DT40 TDP1 no CPT 18µM*.
Screening CN(C)c1ccc(CN(C(=O)COc2ccc(Br)cc2)C2CCS(=O)(=O)C2)cc1 (configuration not stated) returned KB-V1 MDR tox 8.2µM*, DT40 TDP1 CPT -28%, KB-3-1 tox inactive, DT40 TDP1 no CPT -1%, HT1080 IDH1KD tx -22% and HT1080-NT tox -5%.
For O=S(=O)(c1ccccc1)N1CCC(n2cnc3ccccc32)CC1 the results were KB-V1 MDR tox inconclusive, DT40 TDP1 CPT 7%, KB-3-1 tox inactive, DT40 TDP1 no CPT -17%, HT1080 IDH1KD tx -1% and HT1080-NT tox 6%.
`O=C(Nc1cccc(Br)c1)c1ccc(Cl)c(S(=O)(=O)N2CCOCC2)c1` gave KB-V1 MDR tox 4.6µM*, DT40 TDP1 CPT 15µM*, KB-3-1 tox inconclusive, DT40 TDP1 no CPT 18µM*, HT1080 IDH1KD tx 8%[9.24 µM] and HT1080-NT tox 7.1µM*.
Screening O=c1c2c(nc3n1CCCCC3)-c1ccccc1CC21CCCCC1 returned KB-V1 MDR tox inactive, DT40 TDP1 CPT inconclusive, KB-3-1 tox inactive, DT40 TDP1 no CPT inconclusive, HT1080 IDH1KD tx 6%[9.24 µM] and HT1080-NT tox -20%.
Screening CC(=O)N(CCC(c1ccccc1)c1ccco1)Cc1cccs1 (configuration not stated) returned KB-V1 MDR tox 21µM*, DT40 TDP1 CPT 15µM*, KB-3-1 tox inconclusive, DT40 TDP1 no CPT inconclusive, HT1080 IDH1KD tx inconclusive and HT1080-NT tox -5%.
COc1ccc(C(C(=O)NC(C)(C)C)N(Cc2ccc(C)cc2)C(=O)CCC(=O)Nc2cc(C)on2)cc1 (configuration not stated) was read as KB-V1 MDR tox inactive, DT40 TDP1 CPT -39%, KB-3-1 tox inconclusive, DT40 TDP1 no CPT inconclusive, HT1080 IDH1KD tx -22% and HT1080-NT tox -18%.
Screening Cn1c(=O)c2c(nc(CN3CCN(CCO)CC3)n2Cc2ccccc2Cl)n(C)c1=O returned KB-V1 MDR tox inactive, DT40 TDP1 CPT 7%, KB-3-1 tox inactive, DT40 TDP1 no CPT -2%, HT1080 IDH1KD tx 0% and HT1080-NT tox -12%.
Cc1ccc(CNC(=O)c2ccc3c(c2)NC(=O)C(CS(=O)(=O)Cc2cccc(F)c2)N3)cc1 (configuration not stated) was read as KB-V1 MDR tox inactive, DT40 TDP1 CPT -10%, KB-3-1 tox inactive and DT40 TDP1 no CPT 4%.
For COc1ccc(-c2c(C(=O)c3ccccc3)[nH]c(N)c2C(=O)c2ccc(Br)cc2)cc1OC the results were KB-V1 MDR tox inconclusive, DT40 TDP1 CPT inconclusive, KB-3-1 tox inconclusive, DT40 TDP1 no CPT inconclusive, HT1080 IDH1KD tx -14% and HT1080-NT tox -24%.
